Source: PubChem BioAssay
Pf growth 48h = P. falciparum growth inhibition at 48 hours (one generation); P. falciparum luciferase growth in erythrocytes, 48 h; Potency, µM (top dose mostly 28.7 µM), inactives show at the top dose activity change, negative = inhibition, actives largely listed as inhibitors; hit rate 5.9% among 310,000; further: potency means the concentration at half of the fitted maximal effect
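Here the parasites carry a stable luciferase gene and grow inside erythrocytes in Albumax-based RPMI medium with compound for one erythrocytic cycle. Activity is scored as loss of luminescent signal.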
HCMV inh = human cytomegalovirus inhibition. HFF cells, HCMV-luciferase reporter, 72 h; active compounds read low. AID 1259415. hit rate 4.5% among 410,000. activity change, negative = inhibition, % at 57.5 µM; in the data active means activity change below about -60%; inconclusive means no clear call, values can overlap the other calls; inactive means above about -39%
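After 16 h attachment at 37C, HFF cells received test compound and HCMV-luciferase (1 PFU/cell); reporter luminescence read 72 h later, data normalized against buffer-only and known inhibitor Salinomycin.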
Sm TGR inh = blocks Schistosoma mansoni thioredoxin glutathione reductase; AID 485364; Q962Y6; purified TGR, DTNB reduction, TNB absorbance 405 nm; Potency, µM (top dose mostly 114 µM), without a hit: at the top dose activity change, negative = inhibition, actives largely listed as inhibitors; hit rate 3% among 360,000; further: potency means the concentration at half of the fitted maximal effect; nearly all actives have a fitted effect of over 60% in size
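TGR 20 nM + NADPH 100 uM (dispensed conc.), cpd preinc 15 min RT; start with NADPH (500 uM addition) then DTNB (15 mM addition). Kinetic TNB absorbance, 405 nm filter. Four-parameter Hill fit across titration.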
Pf growth 96h = P. falciparum growth inhibition at 96 hours. P. falciparum luciferase reporter growth, 96 h. Potency, µM (titrated, usually from 28.7 µM), without a hit: top-dose activity change, negative = inhibition, usual class: inhibitors. hit rate 6.9% among 320,000. AID 504834; further: potency means the concentration at half of the fitted maximal effect
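Compounds incubated with erythrocytes infected by luciferase-expressing P. falciparum (2% hematocrit, 0.05% parasitemia final) for 96 hours, 37 C in 5% CO2. Growth inhibition scored as decreased luciferase luminescence.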
FBPA Giardia inh = blocks Giardia fructose-bisphosphate aldolase activity. A8B2U2. purified Giardia FBPA. Potency, µM (titrated, usually from 59.6 µM), for inactives: at the top dose activity, negative = inhibition, usual class: inhibitors. hit rate 0.71% among 290,000; further: potency means the concentration at half of the fitted maximal effect; nearly all actives have a fitted effect of over 55% in size
Target sequence (A8B2U2 whole entry, looked up): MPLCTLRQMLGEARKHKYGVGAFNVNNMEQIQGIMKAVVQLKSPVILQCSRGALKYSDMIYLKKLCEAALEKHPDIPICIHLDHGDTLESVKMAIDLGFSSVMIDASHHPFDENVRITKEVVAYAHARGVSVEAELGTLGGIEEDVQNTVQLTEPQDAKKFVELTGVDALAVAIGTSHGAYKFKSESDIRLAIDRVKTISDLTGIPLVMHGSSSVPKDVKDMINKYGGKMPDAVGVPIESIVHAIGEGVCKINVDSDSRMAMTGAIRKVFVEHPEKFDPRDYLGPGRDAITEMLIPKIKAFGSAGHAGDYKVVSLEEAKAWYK
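40 nM FBPA preincubated 10 min at RT with compound (up to 57.5 uM final), then substrate plus GAPDH/TPI/NAD/arsenate coupling and diaphorase/resazurin added. Fluorescence read after 20 min at RT, 525/598 nm.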
Starred values were filed as active, the others as inactive; ? = inconclusive; nt = not tested or not shown; + = active, no number; ! = not confirmed by another sample; [ ] = another dose, or the depositor's remark. An excerpt weighted towards active compounds, which were near 14% of everything screened. Unless noted, the call rests on the fitted dose curve; in most records, active means well fitted curve in the direction sought with a large enough effect; inconclusive means small, poorly fitted or top-dose-only effect, or another doubt; inactive means no such curve, though single readings can be large; an effect the other way counts as inactive or inconclusive. On the % scale 0 is the no-effect control and ±100 the full control effect.

SMILES | Pf growth 48h | HCMV inh | Sm TGR inh | Pf growth 96h | FBPA Giardia inh
COc1ccc(-n2nnnc2SC(C)C(N)=O)cc1 (centres undefined) | 1% | 40 | ? | 12µM* | 6%
CCOC(=O)CSc1nc2c(c(=O)[nH]c(=O)n2C)n1CCc1ccccc1 | 6% | -4 | -1% | ? | 0%
O=C(CN1C(=O)C2(OCCCO2)c2ccccc21)NCc1ccccc1 | -3% | 24 | -30% | 71% | 2%
CCN1CCN(c2nc3c(c(=O)[nH]2)CCCC3)CC1 | 0% | 11 | 0% | -23% | -1%
C=CCn1c(O)c(C(C)=NC(C)c2ccccc2)c(=O)[nH]c1=O (centres undefined) | -1% | 19 | 4% | -5% | 0%
CCOC(=O)[C@]12Cc3cc4c(cc3[C@H]1N(Cc1ccccc1)C(=O)c1ccccc12)OCO4 | nt | -18 | nt | nt | nt
COc1ccc(C2C(C(=O)N3CCN(c4ccccn4)CC3)CC(=O)N2c2ccc(OC)cc2)cc1 (centres undefined) | 4.7µM* | -19 | -20% | 10% | 3%
C/C(=N/Nc1nc(-c2ccccc2)cc(-c2ccccc2)n1)c1ccc(N)cc1 | ? | nt | -11% | ? | 2%
Cc1c(N)c(C(C)(C)C)cc(C(C)(C)C)c1[N+](=O)[O-] | -3% | -6 | 2% | -15% | -8%
C=CCc1cc(C)ccc1OCCOCCC(C(=O)OCC)C(=O)OCC | -21% | 3 | 2% | 12µM* | -1%
c1ccc(CN2CCN(c3nc(-c4ccccc4)nc4ccccc34)CC2)cc1 | 3.3µM* | 2 | -10% | nt | -3%
Cc1ccc(CNC(=O)COc2ccc(C(=O)c3ccc(F)cc3)cc2)cc1 | -7% | -75* | -14% | ? | 5%
Cc1ccc(CNC(=O)c2sc3nc[nH]c(=O)c3c2C)cc1 | nt | ? | 1% | nt | nt
CCN(CC)C(=O)[C@@]1(c2ccccc2)C[C@@H]1CN | -7% | nt | nt | -4% | nt
Cc1ccc2cc(C=C(C#N)C#N)c(Cl)nc2c1 | 2% | 31 | 2.8µM* | 50% | -18%
CCC[C@H]1[C@@H](NS(=O)(=O)c2cn(C)cn2)CC[C@@]23CCCN2C(=O)CCC[C@@H]13 | nt | -23 | nt | nt | nt
COc1ccc(C(=O)N/N=C/c2cc3ccccc3[nH]c2=S)cc1 | nt | 30 | -27% | 13µM* | -22%
COC(=O)c1ccc(C(NC(=O)OCc2ccccc2)/C(C)=C/[C@@H](C)C(=O)NCCO)cc1 (some centres undefined) | nt | nt | nt | nt | 0%
C/C(=N\NC(=O)c1ccc(OC2CCCC2)cc1)c1ccc(O)cc1 | ? | -12 | 4% | 13µM* | nt
O=C(OCC(=O)N1CCN(c2ccccc2)CC1)c1ccc2ccccc2n1 | -19% | 52 | 45µM* | 4% | 2%
Cc1ccc(NC(=O)c2ccc(F)cc2)cc1S(=O)(=O)N1CCCCCC1 | -16% | -78* | 6% | ? | -12%
NC(=O)/C=C\C(=O)Nc1cccc(C(F)(F)F)c1 | -1% | -39 | 3.5µM* | 35% | 4%
Cc1ccc(O)c(NC(=O)COCc2cc(-c3ccco3)on2)c1 | nt | + | -4% | nt | nt
Cc1ccc(NC(=O)C2(c3ccc([N+](=O)[O-])cc3)CCCC2)cc1 | 2.6µM* | -25 | 1% | -3% | -5%
O=c1c2cc(NC(=S)NCCN3CCCCCC3)ccc2nc2n1CCCCC2 | -28% | 0 | -2% | -8% | 1%
SMILES | Pf growth 48h | HCMV inh | Sm TGR inh | Pf growth 96h | FBPA Giardia inh
CN(C)CCCNc1ncnc2sc(-c3ccccc3)cc12 | ? | -6 | -19% | ? | ?
COc1cccc(Cn2c(NCc3ccco3)nc3c2c(=O)n(C)c(=O)n3C)c1 | ? | -98* | -29% | 7%[5.75 µM] | -8%
COc1ccc(C2/C(=C(/O)c3ccc(C)cc3)C(=O)C(=O)N2CCCN2CCOCC2)cc1 (centres undefined) | 14% | 1 | 45µM* | ? | -2%
COCCN1C=C(C(=O)OC)C(c2cc3c(cc2Br)OCO3)C(C(=O)OC)=C1 | 5.9µM* | nt | 5% | ? | -24%
CCOC(=O)c1c(/N=C/c2c(O)n(-c3ccccc3F)c(=S)[nH]c2=O)sc2c1CCCC2 | nt | -6 | 11µM* | 20% | 18µM*
C=CCn1c(SCC(N)=O)nnc1-c1cccc(Br)c1 | 10% | 21 | 2% | 14% | -9%
CC(C)(C)C(=O)[C@@H]1[C@@H]2C(=O)N(C3CCCCC3)C(=O)[C@@H]2[C@H]2c3ccccc3C=CN12 | nt | -30 | -33% | 15µM* | ?
COc1ccc(NC(=O)C2COc3ccccc3C2)cc1Cl (centres undefined) | nt | 5 | 4% | nt | nt
Cc1cc2cc(C(c3nnnn3Cc3ccco3)N3CCc4ccccc4C3)c(=O)[nH]c2cc1C (centres undefined) | ? | 4 | 3.5µM* | 193% | ?
CC(C)c1ccccc1NC(=O)COC(=O)CCN1C(=O)/C(=C\C=C\c2ccccc2)SC1=S | ? | -86* | -9% | ? | 1%
Cc1ccc(NC(=O)C2Cc3ccccc3CN2C(=O)c2ccco2)cc1S(=O)(=O)N(C)C (centres undefined) | -14% | -24 | 40µM* | -10% | 3%
COc1ccccc1NC(=O)Cn1c(=O)n(Cc2cccs2)c(=O)c2cccnc21 | nt | -64* | 1% | nt | nt
CC(=O)C(Cc1ccccc1)NC(=O)COC(=O)c1ccc(-n2cnnn2)cc1 (centres undefined) | nt | -12 | nt | nt | nt
CN1CCC(=C2c3ccccc3C=Cc3ccccc32)CC1 | 12µM*! | 31 | 0% | ? | -8%
COc1cccc(-c2csc(N3CCN(C(=S)Nc4ccccc4OC)CC3)n2)c1 | ? | -1 | 7% | ? | 0%
O=C(NC1CCS(=O)(=O)C1)Oc1ccc(Cl)cc1 (centres undefined) | nt | -106* | 0% | 57% | 0%
CCOc1ccc2c(c1)c(=O)c(C(=O)c1ccc(CC)cc1)cn2CC(=O)Nc1cccc(Cl)c1 | nt | 4 | -8% | nt | nt
N#Cc1ccc(C(=O)OCC(=O)N2CCCC2)cc1 | 6% | -20 | 2% | 13% | 3%
COc1ccc(-c2noc(CC(=O)Nc3ccc(F)cc3F)n2)cc1 | nt | -32 | 2% | nt | nt
CCOc1ccc(OCCC(=O)OCC(=O)NCc2ccccc2)cc1 | 3% | -33 | 46% | 1% | nt
O=C1NC(=O)C(=Cc2ccc3c(c2)OCO3)C(=O)N1 | 10% | 5 | 0% | 9.3µM* | -15%
Cc1cc(C(=O)NNC(=O)c2ccc(NC(=O)CC#N)cc2)c(C)o1 | ? | -14 | -17% | -26% | nt
Cc1ccc(C(=O)C[n+]2cccc3ccccc32)cc1 | 13µM* | 67 | 0% | 4.1µM* | 0%
NC(=O)c1sc2nc3c(c(-c4ccc(Cl)cc4)c2c1N)CCCC3 | -8% | -61* | -30% | nt | 14%
